Records with an inconclusive call do not appear. Calls of active or inactive are those of the source. Calls follow the shape of the dose curve; as a rule, active = well fitted activation curve with a large enough effect; inconclusive = small, poorly fitted or top-dose-only effect; inactive = flat fitted curve, though single readings scatter.

This test in a line: Cellular Toxicity (caspase-3) Hek293 (AID 664).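 Also: cells exposed to compound for 16 h at 37 °C before readout.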 Particulars: HEK293 caspase-3 activation, DMSO = 0%, 100 µM tamoxifen = 100%; at 92.2 µM (top of the series). An excerpt: NIH Chemical Genomics Center [NCGC]
NIH Molecular Libraries Screening Centers Network [MLSCN]
National Institutes of Environmental Health Sciences [NIEHS]
National Toxicology Program [NTP]
We have developed a 1536-well cell-based assay for quantitative high throughput screening (qHTS) against a number of cell lines to determine in vitro caspase 3/7 of small molecules. This particular assay uses the Hek 293 cell line which is derived from human embryonic kidney cells.
NCGC Assay Protocol Summary:
The Caspase-Glo 3/7 assay (Promega) is a homogeneous method to measure caspase-3 and caspase-7 activities in cultured cells. The quantitation of caspase 3/7 activity is based on the cleavage of a peptide-aminoluciferin substrate. After caspase cleaves the substrate the free aminoluciferin is liberated and serves as the substrate of luciferase, which generates the light. The luminescent signal is proportional to amount of caspase 3/7 activity present.
Using the Caspase-Glo 3/7 assay, the amount of caspase 3/7 activity was measured in the Hek 293 cell line with complete culture medium following compound treatment for 16 hours. The assay was performed in opaque white 1536-well plates. In the screen, tamoxifen and doxorubicin were used as positive controls. Library compounds were measured for their ability to cause the activation of caspase 3/7 in the cell line, as reflected by an increase in luminescence signal, in a concentration-dependent manner. Data were normalized to the controls for basal activity (DMSO only) and 100% stimulation (100 uM tamoxifen). AC50 values were determined from concentration-response data modeled with the standard Hill equation.
qHTS protocol for caspase 3/7 assay in Hek 293 cells
[Step] [Parameter] [Value] [Description]
2. Time; 5 hr; 37 °C incubation
4. Controls; 23 nL; Tamoxifen 0.23 uM to 100 uM & Doxorubicin 7.0 pM to 100 uM
5. Time; 16 hr; 37 °C incubation
6. Reagent; 5 uL; Caspase-Glo 3/7 reagent
7. Time; 20 min; Room Temperature
8. Detection; Luminescence; Viewlux plate reader
Keywords: caspase 3/7, apoptosis, Hek 293 cell line, luminescence, NTPHTS, NTPHTS_NCGC, NIEHS, EPA, DSSTox, MLSMR, MLSCN, NIH Roadmap, qHTS, NCGC
Take `Clc1ccc(Cl)c(Cl)c1`: the caspase-3 activation was 0.169% (inactive).

As to `ClCCOCOCCCl`, the caspase-3 activation was -1.31% (inactive).

On to `OCCCCO`, for which the caspase-3 activation is -2.02% (inactive).

Take `BrC(Br)Br`: the caspase-3 activation is -0.311% (inactive).

`Clc1ccc(C(Cl)(Cl)Cl)cc1Cl`: the caspase-3 activation was 1.11% (inactive).

In the case of `COc1cc(-c2ccc(N)c(OC)c2)ccc1N`, the caspase-3 activation was -1.4% (inactive).

With `c1ccoc1`, the caspase-3 activation is -1.2% (inactive).

As to `O=c1ccc(=O)[nH][nH]1`, the caspase-3 activation is -1% (inactive).

As for `Nc1ccc(-c2ccccc2)cc1`, the caspase-3 activation is 1.62% (inactive).

With `Nc1ccc(-c2ccc(N)c(Cl)c2)cc1Cl`, the caspase-3 activation was 4.67% (inactive).

`O=[N+]([O-])c1ccc2c3c(cccc13)CC2`: the caspase-3 activation is 1.65% (inactive).

Take `C=CCCl`: the caspase-3 activation is 0.123% (inactive).

Regarding `CC(C)(C)C(O)(CCc1ccc(Cl)cc1)Cn1cncn1` (stereo not given), the caspase-3 activation is 3.2% (inactive).

`Nc1cccc2ccccc12`: the caspase-3 activation is 156% (active).

As for `Cc1ccc([N+](=O)[O-])cc1`, the caspase-3 activation was -0.449% (inactive).

`Nc1ccc(Cl)c(Cl)c1`: the caspase-3 activation was 0.307% (inactive).

Regarding `CCOC(=O)CBr`, the caspase-3 activation is 1.06% (inactive).

Regarding `O=[N+]([O-])c1cc(Cl)c(Cl)cc1Cl`, the caspase-3 activation is -4.07% (inactive).

Take `C/C=C/CC#N`: the caspase-3 activation was 1.26% (inactive).

For `CCC[N+](=O)[O-]`, the caspase-3 activation is 0.185% (inactive).

Take `CN(C)C(=O)Nc1cccc(C(F)(F)F)c1`: the caspase-3 activation was 0.171% (inactive).

As to `CN(C)C(=O)Cl`, the caspase-3 activation is -0.876% (inactive).

As to `Nn1cnnc1`, the caspase-3 activation is 0.966% (inactive).

With `C=CCBr`, the caspase-3 activation is 1.99% (inactive).

In the case of `Oc1cc(Cl)c(Cl)c(Cl)c1Cl`, the caspase-3 activation was 8.07% (inactive).

For the compound `CC(C)OS(C)(=O)=O`, the caspase-3 activation is -0.589% (inactive).

In the case of `CC(C)Br`, the caspase-3 activation is -2.59% (inactive).

Consider `BrCC(Br)C1CCC(Br)C(Br)C1` (stereo not given), for which the caspase-3 activation was 6.64% (inactive).

Regarding `O=[N+]([O-])c1c(Cl)c(Cl)c(Cl)c(Cl)c1Cl`, the caspase-3 activation is 2.86% (inactive).

For `O=S(=O)(O)F`, the caspase-3 activation is 4.29% (inactive).

On to `O=C(Cl)c1ccccc1F`, for which the caspase-3 activation is 1.06% (inactive).

On to `CC(Cl)CCl` (stereo not given), for which the caspase-3 activation is -1.21% (inactive).

`O=C(Cl)OCc1ccccc1`: the caspase-3 activation is 0.783% (inactive).

As to `ClC(Cl)C(Cl)Cl`, the caspase-3 activation was -0.455% (inactive).

For the compound `C(CCOCC1CO1)COCC1CO1` (stereo not given), the caspase-3 activation was 0.467% (inactive).

On to `CCCCOC(C)=O`, for which the caspase-3 activation is -0.0829% (inactive).

As for `CCCCC(=O)Cl`, the caspase-3 activation is -0.249% (inactive).

As to `Oc1c(Cl)c(Cl)cc(Cl)c1Cl`, the caspase-3 activation is -2.19% (inactive).

For `C=CC#N`, the caspase-3 activation is -0.49% (inactive).

`C1CC2OC2CC1C1CO1` (stereo not given): the caspase-3 activation was -2.81% (inactive).
